Only some compounds are listed: those with a hit (about 9.1% of all), similar ones and a draw of the others.
M1 antag: M1 muscarinic receptor (rat) antagonism; 64,000 compounds, 3.4% hits; CHO-M1 cells, Fluo-4 calcium, ACh EC80 antagonist mode; hits give low values; AID 628; P08482; B-score at 10 µM;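 active means calcium fluorescence response, raw or row-and-column corrected B-score, differing from the plate sample mean either way at a set confidence level, mostly lower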
Target sequence (P08482 whole entry, looked up): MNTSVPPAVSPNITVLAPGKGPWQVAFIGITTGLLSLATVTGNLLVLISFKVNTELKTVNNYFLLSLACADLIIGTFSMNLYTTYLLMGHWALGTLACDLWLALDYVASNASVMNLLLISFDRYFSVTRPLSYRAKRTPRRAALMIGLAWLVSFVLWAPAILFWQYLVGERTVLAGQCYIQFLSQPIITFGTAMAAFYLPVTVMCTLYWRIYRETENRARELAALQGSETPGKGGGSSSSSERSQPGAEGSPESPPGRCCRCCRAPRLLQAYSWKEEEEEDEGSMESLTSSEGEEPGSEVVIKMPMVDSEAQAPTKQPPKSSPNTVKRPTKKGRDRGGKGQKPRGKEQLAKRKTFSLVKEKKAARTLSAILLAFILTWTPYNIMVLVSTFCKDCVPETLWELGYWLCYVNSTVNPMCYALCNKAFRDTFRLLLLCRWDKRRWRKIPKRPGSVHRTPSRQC
mHtt clearance: compounds clearing mutant huntingtin protein; HeLa Exon1htt(103Q)mCFP, aggregate imaging; zero = plate's median compound well; inhibition, % at 1.5 µM; 47,000 compounds, 0.42% hits; AID 853;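 active means inhibition of aggregate fluorescence above about 70%, also judged a hit by eye on the cell image, limit read from the data, passing the limit was not always enough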;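 further: cells exposed to compound for three days before fixation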
M1 agonist: activates the M1 muscarinic receptor; CHO-M1 cells, Fluo-4 calcium fluorescence, agonist mode; hits give high values; B-score at 10 µM; 64,000 compounds, 3% hits;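 active means fluorescence rise, raw or as B-score row- and column-corrected plate score, outside the 99.7% band of its plate's samples, either direction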
D1 mod: D1 dopamine receptor (human) allosteric modulation. P21728. HEK293 D1, CRE-luciferase, dopamine EC30 potentiation; actives deviate in either direction. B-score at 10 µM. 58,000 compounds, 5.9% hits;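 active means luminescence count or its row- and column-corrected plate score outside the 99.7% band of the plate's sample wells, on either side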
D1 PAM confirm: D1 receptor (human) allosteric modulation, confirmed; shares compounds with D1 mod; HEK293 D1 CRE-luciferase, dopamine EC30 potentiation; hits give high values; luminescence at 10 µM; 2,200 compounds, 88% hits;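 active means luminescence in either of two replicates above the same-plate mean plus 3 SD of the low-dose dopamine control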
D1 no dopamine: secondary test of D1 modulators: activity without dopamine; HEK293 D1 CRE-luciferase, luminescence, no dopamine; hits give high values; 1,900 compounds, 0.8% hits; luminescence at 10 µM; shares compounds with D1 mod; AID 646; in the data active means luminescence above about 3900
Isoprot counter: isoproterenol response counter-screen activity for D1 modulators | HEK293 D1 CRE-luciferase, isoproterenol EC30 counter-screen; hits give high values | luminescence at 10 µM | shares compounds with D1 mod | 2,200 compounds, 63% hits;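 active means luminescence in either replicate above plate mean of wells with a partly effective reference agonist dose plus 3 SD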;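 further: isoproterenol raises cAMP through native beta-adrenoceptor Gs so signal bypasses D1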
Of the large screens only hits and unclear results are named; the others gave an inactive call (follow-up assays come after a bar, where shown).

CC(=O)CC(=O)Nc1ccccc1NC(C)=O	none (no result: mHtt clearance)
c1cncc(-c2nnc3n2N=C(c2cccs2)CS3)c1	D1 mod 4.13 (no result: mHtt clearance) | D1 PAM confirm 15800 | D1 no dopamine inactive | Isoprot counter 4104
Cc1ccc2[nH]c(=O)c(C(c3nnnn3CC3CCCO3)N3CCCc4ccccc43)cc2c1 (configuration not stated)	none
CCC(Sc1nnnn1-c1ccccc1)C(=O)Nc1nc2ccccc2s1 (configuration not stated)	none (no result: mHtt clearance)
COc1ccc(-c2nc3ccc(N4CCCC4)cc3c(=O)[nH]2)cc1OC	none (no result: M1 antag, M1 agonist, D1 mod)
COc1ccc(Br)cc1C1NC(=O)c2c(sc3c2CCN(C)C3)N1 (configuration not stated)	none (no result: mHtt clearance)
O=c1[nH]c(C2CCCN(S(=O)(=O)c3ccccc3)C2)nc2c1nnn2Cc1ccccc1F (configuration not stated)	D1 mod 6.8 (no result: mHtt clearance) | D1 PAM confirm 12364 | D1 no dopamine inactive | Isoprot counter 5108
Cc1ccc(Cl)cc1N1CCN(C(=O)CCS(=O)(=O)c2cccc3nonc23)CC1	none (no result: mHtt clearance)
COc1ccc(/C(C)=C(\C#N)C(=O)OC(C)C)cc1OC	none (no result: M1 antag, M1 agonist, D1 mod)
CCCC1=C(C(=O)OCC)C(c2ccc(O)cc2)n2ncnc2N1 (configuration not stated)	none
CCOC(=O)C1CCCN(Cc2nc(N)nc(Nc3ccc(OC)cc3)n2)C1 (configuration not stated)	none (no result: mHtt clearance)
CCCCC(=O)Nc1ncc2c(n1)CC(C)(C)CC2=O	D1 mod 3 | D1 PAM confirm inactive | Isoprot counter inactive
O=C1Nc2ccc(S(=O)(=O)N3CCCC3)c3ccc(S(=O)(=O)N4CCCC4)c1c23	D1 mod 5.2 | D1 PAM confirm 12808 | Isoprot counter 2900
CCOc1ccc(C(=O)N2CCc3cc(OC)c(OC)cc3C2)cc1OCC	D1 mod 4.6 | D1 PAM confirm 15188 | D1 no dopamine inactive | Isoprot counter 4380
Cc1cc(C)c(N2C(=NC(=O)CCCC(=O)O)SC3CS(=O)(=O)CC32)c(C)c1 (configuration not stated)	none (no result: mHtt clearance)
CCCCC(=O)Nc1ccc(NC(=O)C2CC2)nc1	none (no result: mHtt clearance)
COc1ccc2ncn(-c3ccccc3)c2c1	mHtt clearance 75.4, D1 mod 5.15 | D1 PAM confirm 8964 | D1 no dopamine inactive | Isoprot counter inactive
C/C(Cl)=C\Cn1c(Nc2ccccc2)nc2c1c(=O)n(C)c(=O)n2C	D1 mod 14 | D1 PAM confirm 11964 | Isoprot counter 3828
N/C(=N\S(=O)(=O)c1ccc(Cl)s1)c1ccccc1	none
CCCCCCNc1cc2n(c(=O)n1)CCc1cc(OC)c(OC)cc1-2	D1 mod 3.15 | D1 PAM confirm 13732 | D1 no dopamine inactive | Isoprot counter 8864
CCCC(=O)c1c(NC(C)C)cc(C)oc1=O	D1 mod 5.68 (no result: mHtt clearance) | D1 PAM confirm 12004 | D1 no dopamine inactive | Isoprot counter 4408
COCCCn1c(-c2ccco2)nc2ccccc2c1=O	none (no result: mHtt clearance)
O=C(NCCCN1CCOCC1)c1cc2cc(Cl)cc(Cl)c2oc1=O	none
CN(C)c1ccc(C(CC(=O)O)NC(=O)c2ccc(Cl)cc2)cc1 (configuration not stated)	D1 mod 18 | D1 PAM confirm inactive | Isoprot counter inactive
N/C(=N/O)c1nc(N2CCCCC2)nc(N2CCCCC2)n1	D1 mod 5.2 (no result: mHtt clearance) | D1 PAM confirm 18416 | D1 no dopamine inactive | Isoprot counter 5040
Cc1cc(C)nc(Sc2ncnc3sc4c(c23)CCC4)n1	none (no result: M1 antag, M1 agonist, D1 mod)
COc1cccc(CNc2ccc(S(=O)(=O)Nc3nccs3)cc2)c1O	D1 mod 12 (no result: mHtt clearance) | D1 PAM confirm 14616 | D1 no dopamine inactive | Isoprot counter 3656
Cc1csc(SCCN2C(=O)c3ccccc3C2=O)n1	none
Cc1cccc(-c2cc3nc4c(c(N5CCCC(O)C5)n3n2)CCC4)c1 (configuration not stated)	D1 mod 8.4 | D1 PAM confirm 18448 | D1 no dopamine inactive | Isoprot counter 6432
CCOC(=O)C1CSc2[nH]c(=O)sc2C1c1ccccc1 (configuration not stated)	D1 mod 8.2 (no result: mHtt clearance) | D1 PAM confirm 11512 | D1 no dopamine inactive | Isoprot counter 4456
Cc1cnc(-c2nnc(N(C)C(=O)c3ccncc3)s2)cn1	none (no result: mHtt clearance)
c1ccc2nc3c(nc2c1)c1ccccc1n3CCN1CCOCC1	M1 agonist 6.4, D1 mod 9.5 | D1 PAM confirm 18764 | D1 no dopamine inactive | Isoprot counter 4556
N#Cc1c(-c2ccco2)cc(-c2ccccn2)nc1N	D1 mod 6.5 (no result: M1 antag, M1 agonist) | D1 PAM confirm 12544 | D1 no dopamine inactive | Isoprot counter 3648
Cc1nnc(NC(=O)C2CCCO2)s1 (configuration not stated)	none (no result: mHtt clearance, D1 mod)
Cc1cc2c(cc(C(=O)NCc3cccnc3)n2Cc2ccc(Cl)cc2)o1	none (no result: mHtt clearance)
CCOc1ccc(N2CC(C(=O)Nc3ccccc3N3CCOCC3)CC2=O)cc1 (configuration not stated)	none (no result: M1 antag, M1 agonist, D1 mod)
CSCCC(C(=O)Nc1ccc2c(c1)OCO2)N1C(=O)c2ccccc2C1=O (configuration not stated)	none
c1ccc2c(c1)ccc1nnc(-c3ccc4c(c3)OCO4)n12	D1 mod 22 (no result: mHtt clearance) | D1 PAM confirm 24948 | D1 no dopamine inactive | Isoprot counter 7028
O=c1cc(CO)oc(CN2CCN(c3ccccc3)CC2)c1O	D1 mod 3.1 | D1 PAM confirm inactive | D1 no dopamine inactive | Isoprot counter inactive
c1ccc2c(c1)OCC(c1csc3ncnc(N4CCOCC4)c13)O2 (configuration not stated)	D1 mod 3.8 (no result: mHtt clearance) | D1 PAM confirm inactive | D1 no dopamine inactive | Isoprot counter 3228
COc1ccccc1NC(=O)Nc1ccnn1C1CCCCC1	none (no result: mHtt clearance)
CCOc1ccccc1C(=O)N(Cc1cccs1)C1CCS(=O)(=O)C1 (configuration not stated)	none
COc1ccc(OC)c(C2C(C(=O)c3cccs3)=C(O)C(=O)N2CCN(C)C)c1 (configuration not stated)	none
COc1ccc(-c2cn3c(C)c(C(=O)N4CCN(c5ccc(OC)cc5)CC4)sc3n2)cc1	none (no result: mHtt clearance)
Cc1ccc(Cn2nnc3c(=O)[nH]c(C4CCN(S(=O)(=O)c5ccc(F)cc5)CC4)nc32)cc1	none (no result: mHtt clearance)
CCN1CCN(c2nc3c(c(=O)[nH]c(=O)n3C)n2CCSc2nc3ccccc3s2)CC1	none (no result: mHtt clearance)
CCOC(=O)c1c(C)nc2c3ccccc3ccn12	D1 mod 5.3 | D1 PAM confirm 19468 | D1 no dopamine inactive | Isoprot counter 3904
COc1cc2c(cc1OC)-c1cc(NC3CCCCCCC3)nc(=O)n1CC2	D1 mod 7.6 | D1 PAM confirm 20716 | D1 no dopamine inactive | Isoprot counter 17668

Compound activity deposited in PubChem BioAssay by several laboratories.
